The text below walks through data of PubChem BioAssay (Tox21).

Inconclusive results are not listed. The source made the active and inactive calls. Calls come from the whole dose curve; as a rule, active = well fitted cell-killing curve with a large enough effect in the repeat runs; inconclusive = weak or mixed curves, or effect the other way; inactive = no such curve, though single readings can be large or run the other way.
% is set by controls: 0 for no effect and ±100 for the full control effect; potency is the fitted concentration of half-maximal effect.

This assay is described as follows: qHTS assay to identify small molecule antagonists of the progesterone receptor (PR) signaling pathway - cell viability counter screen (AID 1346798). Note: nearly all actives have a fitted effect of over 50% in size. Particulars: PR-UAS-bla HEK293T viability, CellTiter-Glo luminescence, 16 h; series mostly up to 92.4 µM; activity change, negative = cytotoxicity: at the top concentration. A digest of the protocol: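 PR-UAS-bla HEK293T cells, 3,000/well in 2% charcoal-stripped FBS medium, dosed with compounds plus R5020 agonist and incubated 16 h at 37C. Viability then measured in the same wells by CellTiter-Glo luminescence after 30 min at RT.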
With `CC(NN)c1ccccc1` (stereo not given), the activity change, negative = cytotoxicity was 0.118% [at 18.9 µM] (inactive).
For the compound `CCCCCCCC[P+](CCCCCCCC)(CCCCCCCC)CCCCCCCC`, the Potency is 15.3 µM (active).
As for `CCN(Cc1cccnc1)C(=O)c1cccc(Cl)c1[C@]1(C)C(=O)N(Cc2ccc(OC)cc2OC)c2ccc(Cl)cc21`, the “activity change, negative = cytotoxicity” value was -7.52% (inactive).
Turning to `N/C(=N\N=C\c1ccc(Cl)cc1)N/N=C/c1ccc(Cl)cc1`, the Potency is 29.8 µM (active).
Take `Cc1ccc(O)c(C(C)(C)C)c1`: the Potency entry is “inactive”.
On to `CCCCCCCCCCC=O`, for which the “activity change, negative = cytotoxicity” value is 0.408% (inactive).
On to `CCCCCCCCOc1ccccc1C(=O)Nc1ccc(C(=O)OCC[N+](C)(CC)CC)cc1`, for which the Potency was 29.8 µM (active).
In the case of `CC(=O)S[C@@H]1CC2=CC(=O)CC[C@]2(C)[C@H]2CC[C@@]3(C)[C@@H](CC[C@@]34CCC(=O)O4)[C@H]12`, the Potency was 24.3 µM (active).
With `C[C@]12CCC(=O)C=C1CC[C@@H]1[C@@H]2[C@@H](O)C[C@@]2(C)[C@H]1CC[C@]2(O)C(=O)COC(=O)CCC(=O)O`, the “activity change, negative = cytotoxicity” value was -19.1% [at 42.5 µM] (inactive).
As to `Cc1onc(-c2c(Cl)cccc2Cl)c1C(=O)N[C@@H]1C(=O)N2[C@@H]1SC(C)(C)[C@@H]2C(=O)O`, the “activity change, negative = cytotoxicity” value is -1.45% [at 42.5 µM] (inactive).
With `CC[C@H]1O[C@]2(CC[C@@H]1C)C[C@@H]1C[C@@H](C/C=C(\C)C[C@@H](C)/C=C/C=C3\CO[C@@H]4[C@H](O)C(C)=C[C@@H](C(=O)O1)[C@]34O)O2`, the Potency was 68 µM (active).
With `CCN(CC)CCNC(=O)c1c(C)[nH]c(/C=C2\C(=O)Nc3ccc(F)cc32)c1C`, the Potency was 11.9 µM (active).
The same measure, in the same setting: as for `CCCC(c1cc(C(C)(C)C)c(O)cc1C)c1cc(C(C)(C)C)c(O)cc1C`, the figure is 22 µM (active); as for `CCCCCCCC[N+](CCCCCCCC)(CCCCCCCC)CCCCCCCC`, 30.6 µM (active).
On to `O=C1CCCc2c1cc1ccc3cccc4ccc2c1c34`, for which the “activity change, negative = cytotoxicity” value was 2.13% (inactive).
For `NC(=O)NS(=O)(=O)c1ccc(N)cc1`, the “activity change, negative = cytotoxicity” value was 3.47% [at 42.5 µM] (inactive).
As for `O=C(Oc1ccccc1)c1ccccc1C(=O)Oc1ccccc1`, the “activity change, negative = cytotoxicity” value was 17.8% (inactive).
With `Cc1onc(-c2ccccc2Cl)c1C(=O)N[C@@H]1C(=O)N2[C@@H]1SC(C)(C)[C@@H]2C(=O)O`, the “activity change, negative = cytotoxicity” value is -0.741% [at 42.5 µM] (inactive).
Consider `O=C(O)c1cc(O)c2c(c1)C(=O)c1cccc(O)c1C2=O`, for which the “activity change, negative = cytotoxicity” value was 0.759% (inactive).
As for `CC(C)(C)CC(C)(C)c1ccc(OCCOCC[N+](C)(C)Cc2ccccc2)cc1`, the Potency was 54.4 µM (active).
